# Measured values reported in PubChem BioAssay (EPA / NIEHS).
# Results filed as inconclusive are left out. Some compounds were tested as several samples or in several runs, with calls that do not always agree. Active and inactive are the calls of the source. The calls were made as follows, unless noted: active = hit-call score of the fitted dose curve at least 0.9, where 1 is the maximum; inconclusive = response in the unintended direction; inactive = score below 0.9.
# Assays:
# [1] = target: Estrogen receptor (Homo sapiens) (UniProt P03372); test: OT_ERa_GFPERaERE_0120: Odyssey Thera (OT) 2-hour HeLa Transcription Induction Assay for Estrogen Receptor (AID 2283382)
# Estrogen receptor (Homo sapiens), sequence (P03372 whole entry, looked up): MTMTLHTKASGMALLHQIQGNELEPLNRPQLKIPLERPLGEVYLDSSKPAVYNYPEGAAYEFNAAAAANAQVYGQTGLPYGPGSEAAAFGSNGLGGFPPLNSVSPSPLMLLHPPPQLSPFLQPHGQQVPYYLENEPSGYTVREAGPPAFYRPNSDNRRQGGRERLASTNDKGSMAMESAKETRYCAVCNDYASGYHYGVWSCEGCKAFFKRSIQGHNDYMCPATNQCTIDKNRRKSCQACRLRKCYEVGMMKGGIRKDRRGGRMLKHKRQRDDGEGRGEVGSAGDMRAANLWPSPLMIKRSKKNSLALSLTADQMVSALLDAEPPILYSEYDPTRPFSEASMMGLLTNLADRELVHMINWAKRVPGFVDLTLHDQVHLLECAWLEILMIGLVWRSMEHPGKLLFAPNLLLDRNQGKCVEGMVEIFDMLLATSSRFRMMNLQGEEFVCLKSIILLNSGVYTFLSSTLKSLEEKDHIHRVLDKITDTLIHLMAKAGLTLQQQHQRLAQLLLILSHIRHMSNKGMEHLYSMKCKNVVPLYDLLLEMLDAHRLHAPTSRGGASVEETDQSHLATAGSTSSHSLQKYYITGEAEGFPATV
# Procedure, shortened: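 HeLa cells were dosed for 2 h, then GFP reporter induction was quantified by fluorescence microscopy with high-content image analysis. Gain of signal fitted against DMSO baseline.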
# [2] = target: Bile acid receptor (Homo sapiens) (UniProt Q96RI1); test: OT_FXR_FXRSRC1_0480: Odyssey Thera (OT) 8-hour HEK293T Protein-Complementation Assay for Farnesoid X receptor/SRC-1 Co-activator (AID 2283383)
# Bile acid receptor (Homo sapiens), sequence (Q96RI1 whole entry, looked up, the tested form may be a part): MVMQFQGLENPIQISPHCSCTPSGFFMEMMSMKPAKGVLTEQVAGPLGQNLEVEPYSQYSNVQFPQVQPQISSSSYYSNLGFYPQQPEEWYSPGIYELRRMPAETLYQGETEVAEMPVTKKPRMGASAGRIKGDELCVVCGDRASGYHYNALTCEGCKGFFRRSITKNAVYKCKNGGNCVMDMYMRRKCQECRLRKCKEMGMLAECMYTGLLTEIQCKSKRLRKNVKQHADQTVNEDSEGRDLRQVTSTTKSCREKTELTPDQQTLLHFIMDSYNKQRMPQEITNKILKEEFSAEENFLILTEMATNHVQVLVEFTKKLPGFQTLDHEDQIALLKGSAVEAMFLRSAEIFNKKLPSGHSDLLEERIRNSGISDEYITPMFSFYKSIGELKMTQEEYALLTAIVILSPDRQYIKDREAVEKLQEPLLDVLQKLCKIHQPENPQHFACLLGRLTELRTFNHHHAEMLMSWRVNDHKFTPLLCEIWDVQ
# Procedure, shortened: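 HEK293T protein-fragment complementation assay: FXR and SRC-1 coactivator are fused to reporter fragments, and their interaction restores a fluorescent reporter. Readout was taken 8 h after dosing, with gain of signal fit relative to DMSO.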
# [3] = target: Retinoic acid receptor RXR-alpha (Homo sapiens) (UniProt P19793); test: OT_NURR1_NURR1RXRa_1440: Odyssey Thera (OT) 24-hour HEK293T Protein Complementation Assay for Nurr1/retinoid X receptor (RXR) (AID 2283386)
# Retinoic acid receptor RXR-alpha (Homo sapiens), sequence (P19793 whole entry, looked up, the tested form may be a part): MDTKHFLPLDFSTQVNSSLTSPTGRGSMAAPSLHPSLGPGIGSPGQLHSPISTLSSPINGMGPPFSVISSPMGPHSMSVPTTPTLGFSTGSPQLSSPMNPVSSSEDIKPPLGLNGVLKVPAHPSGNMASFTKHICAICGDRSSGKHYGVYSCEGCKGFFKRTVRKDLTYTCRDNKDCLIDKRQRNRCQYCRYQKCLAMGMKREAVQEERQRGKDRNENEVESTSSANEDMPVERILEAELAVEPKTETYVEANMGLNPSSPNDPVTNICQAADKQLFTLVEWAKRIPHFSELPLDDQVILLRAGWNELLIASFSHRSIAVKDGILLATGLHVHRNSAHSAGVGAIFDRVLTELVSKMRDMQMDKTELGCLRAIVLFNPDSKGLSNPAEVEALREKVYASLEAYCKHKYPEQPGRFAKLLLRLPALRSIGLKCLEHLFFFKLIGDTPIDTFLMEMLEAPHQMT
# Procedure, shortened: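 HEK293T protein-fragment complementation of Nurr1 and RXRα fused to reporter fragments; compounds 24 h. Fluorescence gain from reconstituted reporter fitted versus DMSO.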
# [4] = target: Peroxisome proliferator-activated receptor gamma (Homo sapiens) (UniProt P37231); test: OT_PPARg_PPARgSRC1_0480: Odyssey Thera (OT) 8-hour Protein-Complementation Assay for Peroxisome Proliferator-activated Receptor Gamma / SRC-1 Co-activator (AID 2283387);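 also: nuclear to cytoplasmic split Venus YFP fluorescence ratio reporting PPARg SRC-1 interaction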
# Peroxisome proliferator-activated receptor gamma (Homo sapiens), sequence (P37231 whole entry, looked up, the tested form may be a part): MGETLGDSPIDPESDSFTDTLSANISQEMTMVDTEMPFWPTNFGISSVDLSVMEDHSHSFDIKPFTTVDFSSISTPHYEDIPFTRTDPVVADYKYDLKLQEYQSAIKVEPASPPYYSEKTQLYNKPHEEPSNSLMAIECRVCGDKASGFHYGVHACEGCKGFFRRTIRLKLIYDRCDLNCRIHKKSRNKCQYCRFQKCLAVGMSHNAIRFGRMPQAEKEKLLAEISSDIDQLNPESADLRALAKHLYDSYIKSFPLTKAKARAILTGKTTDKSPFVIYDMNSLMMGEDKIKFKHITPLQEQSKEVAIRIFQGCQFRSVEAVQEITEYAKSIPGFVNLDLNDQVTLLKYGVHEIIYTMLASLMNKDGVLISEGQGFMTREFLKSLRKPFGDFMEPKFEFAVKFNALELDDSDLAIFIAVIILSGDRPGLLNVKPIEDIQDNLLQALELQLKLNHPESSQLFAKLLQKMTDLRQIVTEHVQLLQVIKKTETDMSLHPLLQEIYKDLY
# Procedure, shortened: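 Protein-fragment complementation in HEK293T: Venus YFP halves (residues 1-158, 159-239, mutated to IFP1/IFP2) fused to PPARg/SRC-1. 8 h exposure; N/C ratio at 488 nm; DMSO negative control.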
# [5] = target: Peroxisome proliferator-activated receptor gamma (Homo sapiens) (UniProt P37231); test: OT_PPARg_PPARgSRC1_1440: Odyssey Thera (OT) 24-hour Protein-Complementation Assay for Peroxisome Proliferator-activated Receptor Gamma/ SRC-1 Co-activator (AID 2283388);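 also: nuclear to cytoplasmic ratio of reconstituted Venus YFP fluorescence in fixed imaged cells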
# Procedure, shortened: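 Readout is the 488 nm N/C fluorescence ratio from fixed, Draq5-stained HEK293T cells after 24 h compound exposure. Cells carried transiently transfected PPARg and SRC-1 fused to Venus fragments, transfected 48 h before treatment.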
# [6] = CEETOX_H295R_11DCORT: CeeTox H295R High-throughput Steroidogenesis Assay for 11-Deoxycortisol (11DCORT) (AID 2283432; active = hit-call score of the fitted dose curve at least 0.9, where 1 is the maximum; inactive = score below 0.9); conditions: actives raise or lower the signal
# Procedure, shortened: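 Adrenal carcinoma line H295R, run per OECD 456 with minor changes, was forskolin-stimulated (10 uM, 48 h) before a 48 h chemical exposure at 0.1% DMSO. Secreted 11-deoxycortisol was quantified by HPLC-MS/MS.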
# [7] = CEETOX_H295R_OHPREG: CeeTox H295R High-throughput Steroidogenesis Assay for OH-Pregnenolone (OHPREG) (AID 2283434; active = hit-call score of the fitted dose curve at least 0.9, where 1 is the maximum; inactive = score below 0.9); conditions: actives raise or lower the signal
# Procedure, shortened: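 Human adrenal H295R cells were prestimulated 48 h with 10 uM forskolin, then exposed 48 h to chemical in 0.1% DMSO. Medium 17alpha-hydroxypregnenolone was quantified by HPLC-MS/MS after MTBE extraction; bidirectional fitting versus DMSO baseline.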
# [8] = CEETOX_H295R_OHPROG: CeeTox H295R High-throughput Steroidogenesis Assay for OH-Progesterone (OHPROG) (AID 2283435; active = hit-call score of the fitted dose curve at least 0.9, where 1 is the maximum; inactive = score below 0.9); conditions: actives raise or lower the signal
# Procedure, shortened: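 H295R adrenal cells prestimulated 48 h with 10 uM forskolin, then exposed 48 h to chemical (0.1% DMSO final). 17alpha-hydroxyprogesterone in medium quantified by HPLC-MS/MS; bidirectional fit versus DMSO, with MTT viability measured in the same wells.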
# [9] = CEETOX_H295R_CORTIC: CeeTox H295R High-throughput Steroidogenesis Assay for Corticosterone (CORTIC) (AID 2283437; active = hit-call score of the fitted dose curve at least 0.9, where 1 is the maximum; inactive = score below 0.9;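 also: corticosterone secreted into medium quantified by mass spectrometry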); conditions: actives raise or lower the signal
# Procedure, shortened: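 H295R cells were prestimulated 48 h with 10 uM forskolin, then exposed 48 h to test chemical in 0.1% DMSO. Medium corticosterone was MTBE-extracted and quantified by HPLC-MS/MS; bidirectional fit versus DMSO baseline.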
# [10] = CEETOX_H295R_CORTISOL: CeeTox H295R High-throughput Steroidogenesis Assay for Cortisol (AID 2283438; active = hit-call score of the fitted dose curve at least 0.9, where 1 is the maximum; inactive = score below 0.9;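 also: cortisol secreted into medium quantified by LC-MS/MS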); conditions: actives raise or lower the signal
# Procedure, shortened: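 Forskolin-primed H295R cells (10 uM, 48 h) treated 48 h with test chemical in 0.1% DMSO. Cortisol in medium quantified by MTBE extraction and HPLC-MS/MS; bidirectional fit vs DMSO, MTT viability in same wells.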
# [11] = CEETOX_H295R_DOC: CeeTox H295R High-throughput Steroidogenesis Assay for DOC (AID 2283439; active = hit-call score of the fitted dose curve at least 0.9, where 1 is the maximum; inactive = score below 0.9); conditions: actives raise or lower the signal
# Procedure, shortened: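 H295R cells prestimulated 48 h with 10 uM forskolin, then exposed 48 h to test chemical (0.1% DMSO final). Medium 11-deoxycorticosterone measured by HPLC-MS/MS after MTBE extraction; bidirectional fit vs DMSO, viability checked by MTT in same wells.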
# [12] = CEETOX_H295R_ESTRADIOL: CeeTox H295R High-throughput Steroidogenesis Assay for Estradiol (AID 2283440; active = hit-call score of the fitted dose curve at least 0.9, where 1 is the maximum; inactive = score below 0.9;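 also: estradiol secreted into medium quantified by LC-MS/MS after dansyl derivatisation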); conditions: actives raise or lower the signal
# Procedure, shortened: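 Estradiol in spent medium measured by LC-MS/MS after dansyl chloride derivatisation. Forskolin-primed (10 uM, 48 h) human adrenal H295R cells received test chemical 48 h at 0.1% DMSO; concentrations lowered until MTT viability >/=70%.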
# [13] = CEETOX_H295R_ESTRONE: CeeTox H295R High-throughput Steroidogenesis Assay for Estrone (AID 2283441; active = hit-call score of the fitted dose curve at least 0.9, where 1 is the maximum; inactive = score below 0.9;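 also: estrone secreted into medium measured by LC-MS/MS after dansyl derivatization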); conditions: actives raise or lower the signal
# Procedure, shortened: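 H295R cells prestimulated 48 h with 10 uM forskolin, then exposed 48 h to chemicals in 0.1% DMSO final; estrone in medium extracted with MTBE, dansyl-derivatized, quantified by HPLC-MS/MS; bidirectional fitting versus DMSO, viability by MTT.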
# [14] = CEETOX_H295R_PROG: CeeTox H295R High-throughput Steroidogenesis Assay for Progesterone (PROG) (AID 2283442; active = hit-call score of the fitted dose curve at least 0.9, where 1 is the maximum; inactive = score below 0.9;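 as to AC50: human H295R adrenal cells primed with 10 µM forskolin before dosing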); conditions: actives raise or lower the signal
# Procedure, shortened: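 Progesterone secreted by human H295R cells was measured by LC-MS/MS following 48 h chemical exposure at 0.1% DMSO, preceded by 48 h forskolin (10 uM) stimulation. Same-well MTT viability; cytotoxic concentrations diluted 10- or 100-fold and retested.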
# [15] = read-out: Tumor necrosis factor receptor superfamily member 6 (Homo sapiens) (UniProt P25445); test: LTEA_HepaRG_FAS: Life Technologies and Expression Analysis (LTEA) Assay for Fas cell surface death receptor (FAS) using HepaRG (AID 2283447; active = hit-call score of the fitted dose curve at least 0.9, where 1 is the maximum; inactive = score below 0.9); conditions: mRNA level, 48 h; actives raise or lower the signal
# Procedure, shortened: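 Differentiated human HepaRG cells, pre-cultured 48 h, were exposed in duplicate for 48 h to 8-point half-log concentrations (top 100 uM, 0.5% DMSO) in serum-free induction medium; FAS mRNA measured by qRT-PCR, normalized to ACTB/GAPDH/POLR2A, bidirectional fit versus DMSO.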
# [16] = read-out: Fatty acid synthase (Homo sapiens) (UniProt P49327); test: LTEA_HepaRG_FASN: Life Technologies and Expression Analysis (LTEA) Assay for Fatty Acid Synthase (FASN) using HepaRG (AID 2283448; active = hit-call score of the fitted dose curve at least 0.9, where 1 is the maximum; inactive = score below 0.9); conditions: mRNA level, 48 h; actives raise or lower the signal
# Procedure, shortened: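 Differentiated HepaRG cells in serum-free induction medium exposed 48 h in duplicate to eight half-log concentrations, top 100 uM, 0.5% DMSO. FASN mRNA by qRT-PCR normalised to ACTB, GAPDH, POLR2A; bidirectional fit versus DMSO.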
# [17] = read-out: Cyclin D2 (CCND2), CCND2 (gene 894); test: LTEA_HepaRG_CCND2: Life Technologies and Expression Analysis (LTEA) Assay for Cyclin D2 (CCND2) using HepaRG (AID 2283449; active = hit-call score of the fitted dose curve at least 0.9, where 1 is the maximum; inactive = score below 0.9;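 also: CCND2 transcript measured by TaqMan qRT-PCR and normalised to three housekeeping genes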); conditions: mRNA level, 48 h; actives raise or lower the signal
# Procedure, shortened: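 Differentiated human HepaRG cells were exposed for 48 h in serum-free induction medium to eight half-log concentrations topping at 100 uM (0.5% DMSO vehicle). CCND2 mRNA was quantified by TaqMan qRT-PCR, normalised to ACTB, GAPDH and POLR2A, and fitted bidirectionally against DMSO.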
# [18] = target: Retinoic acid receptor RXR-alpha (Homo sapiens) (UniProt P19793); test: OT_NURR1_NURR1RXRa_0480: Odyssey Thera (OT) 8-hour HEK293T Protein Complementation Assay for Nurr1/retinoid X receptor (RXR) (AID 2283385)
# Procedure, shortened: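 HEK293T cells expressing Nurr1 and RXRα fused to reporter fragments (protein-fragment complementation); fluorescence measured 8 h after dosing. Gain of signal fitted relative to DMSO.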
# [19] = read-out: Cyclin Dependent Kinase Inhibitor 1A (CDKN1A), CDKN1A (gene 1026); test: LTEA_HepaRG_CDKN1A: Life Technologies and Expression Analysis (LTEA) Assay for Cyclin Dependent Kinase Inhibitor 1A (CDKN1A) using HepaRG (AID 2283450; active = hit-call score of the fitted dose curve at least 0.9, where 1 is the maximum; inactive = score below 0.9); conditions: mRNA level, 48 h; actives raise or lower the signal
# Procedure, shortened: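 Expression quantified by Fluidigm qRT-PCR with ACTB, GAPDH and POLR2A normalization, fitted bidirectionally against 0.5% DMSO. Cells: HepaRG, plated 48 h then treated 48 h in serum-free induction medium, top concentration 100 uM with half-log dilutions.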
# [20] = CEETOX_H295R_ANDR: CeeTox H295R High-throughput Steroidogenesis Assay for Androstenedione (ANDR) (AID 2283436; active = hit-call score of the fitted dose curve at least 0.9, where 1 is the maximum; inactive = score below 0.9); conditions: actives raise or lower the signal
# Procedure, shortened: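 H295R human adrenal cells (passages ≤10) were exposed to test chemicals for 48 h; androstenedione in medium was MTBE-extracted and quantified by HPLC-MS/MS against a 7-point standard curve. Bidirectional fitting used DMSO as baseline.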
# Fatty acid synthase (Homo sapiens), sequence (P49327 whole entry, looked up): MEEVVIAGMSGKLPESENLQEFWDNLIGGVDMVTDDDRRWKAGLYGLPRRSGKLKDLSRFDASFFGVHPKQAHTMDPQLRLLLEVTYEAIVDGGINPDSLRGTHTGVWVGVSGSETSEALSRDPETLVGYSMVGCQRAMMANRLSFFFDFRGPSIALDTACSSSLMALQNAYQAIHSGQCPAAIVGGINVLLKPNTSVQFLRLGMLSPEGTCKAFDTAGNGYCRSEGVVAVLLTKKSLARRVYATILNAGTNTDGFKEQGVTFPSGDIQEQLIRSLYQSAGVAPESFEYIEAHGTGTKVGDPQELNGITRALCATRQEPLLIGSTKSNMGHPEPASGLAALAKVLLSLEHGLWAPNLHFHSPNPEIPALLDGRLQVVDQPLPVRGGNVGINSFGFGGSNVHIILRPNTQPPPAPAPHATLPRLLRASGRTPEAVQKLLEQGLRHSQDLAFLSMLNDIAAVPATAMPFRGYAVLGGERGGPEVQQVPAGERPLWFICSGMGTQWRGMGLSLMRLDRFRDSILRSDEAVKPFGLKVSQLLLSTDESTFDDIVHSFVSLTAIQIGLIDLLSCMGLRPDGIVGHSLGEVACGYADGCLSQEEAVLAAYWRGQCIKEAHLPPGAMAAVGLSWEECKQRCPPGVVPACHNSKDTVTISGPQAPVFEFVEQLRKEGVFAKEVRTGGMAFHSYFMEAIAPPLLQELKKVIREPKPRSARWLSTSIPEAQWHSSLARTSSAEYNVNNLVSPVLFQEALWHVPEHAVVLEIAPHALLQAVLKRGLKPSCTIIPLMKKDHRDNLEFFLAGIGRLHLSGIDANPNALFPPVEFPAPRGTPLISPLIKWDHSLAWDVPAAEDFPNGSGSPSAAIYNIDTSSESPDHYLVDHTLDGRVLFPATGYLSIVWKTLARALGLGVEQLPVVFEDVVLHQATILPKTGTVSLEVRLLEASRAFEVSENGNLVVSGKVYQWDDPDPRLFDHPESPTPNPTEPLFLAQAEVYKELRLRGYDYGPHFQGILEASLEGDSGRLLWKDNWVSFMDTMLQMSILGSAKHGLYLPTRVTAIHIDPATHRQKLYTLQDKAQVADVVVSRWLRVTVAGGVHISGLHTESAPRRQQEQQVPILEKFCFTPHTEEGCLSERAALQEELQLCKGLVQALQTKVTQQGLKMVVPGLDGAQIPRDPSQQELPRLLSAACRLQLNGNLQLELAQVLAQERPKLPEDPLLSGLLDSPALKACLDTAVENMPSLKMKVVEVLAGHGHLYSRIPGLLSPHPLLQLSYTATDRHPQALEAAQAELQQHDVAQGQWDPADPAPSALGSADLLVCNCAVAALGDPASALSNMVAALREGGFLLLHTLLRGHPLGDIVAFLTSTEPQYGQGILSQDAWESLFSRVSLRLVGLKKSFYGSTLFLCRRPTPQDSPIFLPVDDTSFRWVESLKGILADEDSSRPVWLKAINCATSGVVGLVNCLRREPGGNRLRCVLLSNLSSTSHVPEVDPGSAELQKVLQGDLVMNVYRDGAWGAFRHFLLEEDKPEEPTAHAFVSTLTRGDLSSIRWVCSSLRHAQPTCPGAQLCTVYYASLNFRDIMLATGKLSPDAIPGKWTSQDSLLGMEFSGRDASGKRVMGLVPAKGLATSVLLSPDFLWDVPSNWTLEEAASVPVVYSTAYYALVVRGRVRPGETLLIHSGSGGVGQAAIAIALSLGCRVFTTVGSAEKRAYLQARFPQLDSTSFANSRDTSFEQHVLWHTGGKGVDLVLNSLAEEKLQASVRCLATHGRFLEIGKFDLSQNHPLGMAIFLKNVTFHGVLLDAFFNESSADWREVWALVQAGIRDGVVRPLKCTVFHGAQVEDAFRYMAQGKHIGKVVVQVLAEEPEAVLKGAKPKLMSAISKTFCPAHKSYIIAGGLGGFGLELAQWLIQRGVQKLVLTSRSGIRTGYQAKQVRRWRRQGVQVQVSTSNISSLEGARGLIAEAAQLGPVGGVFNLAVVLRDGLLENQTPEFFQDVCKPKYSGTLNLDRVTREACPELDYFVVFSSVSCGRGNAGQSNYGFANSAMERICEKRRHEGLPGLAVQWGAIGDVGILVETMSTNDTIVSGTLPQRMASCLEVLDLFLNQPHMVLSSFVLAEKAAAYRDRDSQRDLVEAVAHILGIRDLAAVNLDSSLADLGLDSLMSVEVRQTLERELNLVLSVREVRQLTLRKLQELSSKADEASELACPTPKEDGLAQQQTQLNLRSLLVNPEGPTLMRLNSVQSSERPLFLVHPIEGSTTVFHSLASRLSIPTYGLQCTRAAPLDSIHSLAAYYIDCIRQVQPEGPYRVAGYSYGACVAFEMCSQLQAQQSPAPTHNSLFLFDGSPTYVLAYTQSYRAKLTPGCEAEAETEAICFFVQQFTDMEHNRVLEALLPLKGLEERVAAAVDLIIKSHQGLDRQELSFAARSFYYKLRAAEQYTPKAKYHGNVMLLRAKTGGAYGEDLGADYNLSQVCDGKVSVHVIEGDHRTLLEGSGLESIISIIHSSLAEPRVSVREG
compound,measurement,setting,value
COC(=O)NC(=S)Nc1ccccc1NC(=S)NC(=O)OC,outcome,[1],inactive
same,outcome,[2],inactive
same,outcome,[3],inactive
same,outcome,[4],inactive
same,outcome,[5],inactive
same,outcome,[6],inactive
same,outcome,[7],inactive
same,outcome,[8],inactive
same,outcome,[9],inactive
same,outcome,[10],inactive
same,outcome,[11],inactive
same,outcome,[12],inactive
same,outcome,[13],inactive
same,outcome,[14],inactive
same,outcome,[15],inactive
same,outcome,[16],inactive
same,outcome,[17],inactive
Cc1cnc(C2=NC(C)(C(C)C)C(=O)N2)c(C(=O)O)c1 (stereo unspecified),outcome,[1],inactive
same,outcome,[18],inactive
same,outcome,[3],inactive
same,outcome,[4],inactive
same,outcome,[5],inactive
same,outcome,[15],inactive
same,outcome,[16],inactive
same,outcome,[17],inactive
same,outcome,[19],inactive
CC1(C)CCC(=Cc2ccc(Cl)cc2)C1(O)Cn1cncn1 (stereo unspecified),outcome,[1],inactive
same,outcome,[3],inactive
same,outcome,[4],inactive
same,outcome,[5],inactive
same,outcome,[6],inactive
same,outcome,[7],inactive
same,outcome,[8],inactive
same,outcome,[20],inactive
same,outcome,[9],inactive
same,AC50,[10],5 µM (active)
same,AC50,[11],1.59 µM (active)
same,outcome,[12],inactive
same,outcome,[13],inactive
same,AC50,[14],0.716 µM (active)
same,outcome,[15],inactive
same,AC50,[16],6.85 µM (active)
C=C(C)CN(CC)c1c([N+](=O)[O-])cc(C(F)(F)F)cc1[N+](=O)[O-],AC50,[1],12.1 µM (active)
same,outcome,[18],inactive
same,outcome,[3],inactive
same,outcome,[4],inactive
same,outcome,[5],inactive
same,outcome,[15],inactive
same,outcome,[16],inactive
same,outcome,[17],inactive
O=P(O)(O)CCCl,outcome,[2],inactive
same,outcome,[18],inactive
same,outcome,[3],inactive
same,outcome,[4],inactive
same,outcome,[5],inactive
same,outcome,[15],inactive
same,outcome,[16],inactive
Cc1nc(N(C)C)nc(OC(=O)N(C)C)c1C,outcome,[1],inactive
same,outcome,[18],inactive
same,outcome,[3],inactive
same,outcome,[4],inactive
same,outcome,[5],inactive
same,outcome,[6],inactive
same,outcome,[7],inactive
same,outcome,[8],inactive
same,outcome,[9],inactive
same,outcome,[10],inactive
same,outcome,[11],inactive
same,outcome,[12],inactive
same,outcome,[13],inactive
same,outcome,[14],inactive
same,outcome,[15],inactive
same,outcome,[16],inactive
same,outcome,[17],inactive
CCNC(=O)NC(=O)C(C#N)=NOC,outcome,[2],inactive
same,outcome,[18],inactive
same,AC50,[3],29.6 µM (active)
same,outcome,[3],inactive
same,outcome,[4],inactive
same,outcome,[5],inactive
same,outcome,[16],inactive
same,outcome,[17],inactive
same,outcome,[19],inactive
CC(C)C1(C)N=C(c2ncccc2C(=O)O)NC1=O (stereo unspecified),outcome,[1],inactive
same,outcome,[3],inactive
same,outcome,[4],inactive
same,outcome,[5],inactive
same,outcome,[15],inactive
same,outcome,[16],inactive
O=C(Nc1ccccc1-c1ccc(Cl)cc1)c1cccnc1Cl,outcome,[1],inactive
same,outcome,[18],inactive
same,outcome,[3],inactive
same,outcome,[4],inactive
same,outcome,[5],inactive
same,outcome,[6],inactive
same,outcome,[7],inactive
same,outcome,[8],inactive
same,outcome,[9],inactive
same,outcome,[10],inactive
same,AC50,[11],9.59 µM (active)
same,outcome,[12],inactive
same,outcome,[13],inactive
same,AC50,[14],13.1 µM (active)
same,outcome,[15],inactive
same,outcome,[16],inactive
same,outcome,[17],inactive
